Data published in PubChem BioAssay (Tox21).
Records with an inconclusive call do not appear. The source made the active and inactive calls. Unless noted, calls come from the whole dose curve; as a rule, active = well fitted curve in the direction sought with a large enough effect in the repeat runs; inconclusive = weak or mixed curves; inactive = no such curve, though single readings can be large; an effect the other way counts as inactive or inconclusive.

What was measured:
[1] = qHTS assay to identify small molecule agonists of H2AX (AID 1224845; active = well fitted activation curve with a large enough effect in the signal ratio in the repeat runs, not every such curve was filed as active; the % refers to the signal ratio)
In short: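 Wild-type CHO-K1 cells, plated overnight, exposed 3hr at 37C to 15 concentrations (0.76% DMSO final). Lysed, then HTRF anti-pH2AX (S139) cryptate and anti-H2AX-d2 antibodies, 24 hr room temperature; 665/620 nm emission read.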

[2] = qHTS assay to identify small molecule agonists of the hypoxia (HIF-1) signaling pathway (AID 1224846; active = well fitted activation curve with a large enough effect in the signal ratio in the repeat runs, not every such curve was filed as active; the % refers to the signal ratio)
In short: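 Compounds added to ME-180 cells carrying hypoxia-response-element beta-lactamase reporter (0.5% dialyzed FBS, 5 h preplating), 17 h at 37C; agonist activity detected by CCF4-AM B/G FRET read-out.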

[3] = qHTS assay to identify small molecule agonists of H2AX - cell viability counter screen (AID 1224847; calls by dose curve; note: top concentration of the series differs between compounds; nearly all actives have a fitted effect of over 30% in size)
In short: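 Wild-type CHO-K1 cells (10% FBS medium) were plated overnight at 37C, exposed to compounds at 15 concentrations for 3 hr at 37C (0.76% DMSO final), and viability was read as CellTiter-Glo luminescence after 30 min at room temperature.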

[4] = qHTS RealTime-Glo MT Cell Viability Assay in HepG2 cells - 24 hour (AID 1224867); note: nearly all actives have a fitted effect of over 50% in size
In short: (§1)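 Viability was tracked continuously by NanoLuc luminescence from prosubstrate reduced by living HepG2 cells, at successive time points over 40 h of compound exposure. Cells with reagent were preincubated 5 h at 37 °C before compound addition.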

[5] = qHTS RealTime-Glo MT Cell Viability Assay in HEK293 cells - 32 hour (AID 1224868); note: top concentration of the series differs between compounds; nearly all actives have a fitted effect of over 50% in size
In short: (§2)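 Viability tracked continuously by luminescence as live cells reduce a prosubstrate for NanoLuc; HEK293 cells preincubated 5 h, compound-treated at 37 C, and read at 0, 8, 16, 24, 32 and 40 h.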

[6] = A CellTox Green Cytotoxicity Assay to monitor cytotoxicity in HEK293 cells - 0 hour (AID 1224869); note: nearly all actives have a fitted effect of over 50% in size
In short: (§3)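 Fluorescence from a DNA-binding dye excluded by viable cells was measured repeatedly in the same HEK293 wells (600 cells/well) during continuous compound exposure at 37 C. Each assay gives one read point: 0, 8, 16, 24, 32 or 40 h.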

[7] = qHTS RealTime-Glo MT Cell Viability Assay in HepG2 cells - 40 hour (AID 1224870); note: nearly all actives have a fitted effect of over 50% in size
In short: (§4)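 HepG2 cells (600/well) mixed with RealTime-Glo MT reagent, settled 5 h at 37 C/5% CO2 before compound addition. Nonlytic NanoLuc luminescence from viable-cell prosubstrate reduction read repeatedly during 40 h treatment at 37 C.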

[8] = A CellTox Green Cytotoxicity Assay to monitor cytotoxicity in HEK293 cells - 40 hour (AID 1224871); note: nearly all actives have a fitted effect of over 45% in size
In short: as §3

[9] = qHTS RealTime-Glo MT Cell Viability Assay in HEK293 cells - 16 hour (AID 1224872)
In short: as §2

[10] = qHTS RealTime-Glo MT Cell Viability Assay in HepG2 cells - 8 hour (AID 1224873); note: nearly all actives have a fitted effect of over 55% in size
In short: as §4

[11] = qHTS RealTime-Glo MT Cell Viability Assay in HEK293 cells - 40 hour (AID 1224874); details: RealTime-Glo luminescence; max response: stronger effect = lower value; note: nearly all actives have a fitted effect of over 50% in size
In short: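 Luminescence, which tracks viable cell number through reduction of the prosubstrate to a NanoLuc substrate, was read over continuous 37 C culture. Cells (600/well) were premixed with reagent and rested 5 h before 23 nL of compound in DMSO was pinned.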

[12] = A CellTox Green Cytotoxicity Assay to monitor cytotoxicity in HEK293 cells - 24 hour (AID 1224875); note: nearly all actives have a fitted effect of over 45% in size
In short: as §3

[13] = A CellTox Green Cytotoxicity Assay to monitor cytotoxicity in HepG2 cells - 16 hour (AID 1224876); note: nearly all actives have a fitted effect of over 45% in size
In short: (§5)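 Real-time cytotoxicity: fluorescence of a cell-impermeant cyanine dye binding DNA of dead HepG2 cells, measured repeatedly (0–40 h) during compound exposure at 37 C. Cells seeded 600/well with reagent, dosed after 5 h.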

[14] = qHTS RealTime-Glo MT Cell Viability Assay in HepG2 cells - 32 hour (AID 1224877); note: nearly all actives have a fitted effect of over 55% in size
In short: as §1

[15] = A CellTox Green Cytotoxicity Assay to monitor cytotoxicity in HepG2 cells - 40 hour (AID 1224879); note: nearly all actives have a fitted effect of over 40% in size
In short: as §5

[16] = qHTS assay to identify small molecule agonists of the hypoxia (HIF-1) signaling pathway - cell viability counter screen (AID 1224844; calls by dose curve; note: nearly all actives have a fitted effect of over 50% in size)
In short: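 Cytotoxicity measured by CellTiter-Glo ATP luminescence in the wells also read for beta-lactamase signal. Cells were HRE-bla ME-180 (2,000/well, 0.5% dialyzed FBS), exposed to compounds for 17 h at 37C.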

[17] = qHTS assay to identify small molecule antagonists of the estrogen related receptor (ERR) signaling pathway from Tox21 library (AID 1224848); note: nearly all actives have a fitted effect of over 50% in size
In short: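 Compounds dissolved in DMSO are pin-transferred onto ERR reporter cells (2,000 per well) that have settled for 6 h at 37 C. Plates then incubate 18 h at 37 C before ONE-Glo luciferase reagent and a luminescence read 30 min later.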

[18] = qHTS assay to identify small molecule agonists of the estrogen related receptor (ERR) signaling pathway from Tox21 library (AID 1224849; calls by dose curve; note: nearly all actives have a fitted effect of over 15% in size); details: ERR reporter cell line, ONE-Glo luciferase, 18 h; at 92.4 µM (top of the series) unless noted
In short: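 Luminescent agonist read-out (One-Glo, 30-minute room-temperature incubation) following 18-hour compound treatment at 37 C of the ERR cell line, which had been plated 6 hours before dosing.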

[19] = A CellTox Green Cytotoxicity Assay to monitor cytotoxicity in HepG2 cells - 24 hour (AID 1224878); note: nearly all actives have a fitted effect of over 45% in size
In short: as §5
% is set by controls: 0 for no effect and ±100 for the full control effect.

CC[C@H](C)C(=O)O[C@H]1C[C@H](O)C=C2C=C[C@H](C)[C@H](CC[C@@H](O)C[C@@H](O)CC(=O)O)[C@H]21
inactive: outcome [1] | outcome [2] | Potency [3] | outcome [4] | Potency [5] | outcome [6] | outcome [7] | Potency [8] | Potency [9] | outcome [10] | max response [11] 13.5% | outcome [12] | outcome [13] | outcome [14] | Potency [15]

CCOCCOCCOCC
inactive: outcome [16] | outcome [2] | outcome [4] | Potency [5] | outcome [6] | Potency [9] | outcome [10] | max response [11] 4.8% | outcome [12] | outcome [13] | outcome [14] | Potency [15]

C=C(C)C(=O)OCC(C)(C)COC(=O)C(=C)C
inactive: outcome [16] | outcome [1] | outcome [2] | Potency [3] | Potency [17] | activity change, positive = activation [18] 0.866% | outcome [4] | Potency [5] | outcome [6] | Potency [8] | Potency [9] | outcome [10] | max response [11] 2.01% | outcome [12] | outcome [13] | outcome [19] | Potency [15]

COc1ccc(-c2cc(=O)c3c(O)cc(O[C@@H]4O[C@H](CO[C@@H]5O[C@@H](C)[C@H](O)[C@@H](O)[C@H]5O)[C@@H](O)[C@H](O)[C@H]4O)cc3o2)cc1O
inactive: outcome [16] | outcome [2] | Potency [3] | Potency [17] | activity change, positive = activation [18] -13.8% [at 42.5 µM] | outcome [4] | Potency [5] | outcome [6] | outcome [7] | Potency [8] | Potency [9] | outcome [10] | max response [11] 1.76% | outcome [12] | outcome [13] | outcome [14] | outcome [19] | Potency [15]

COc1cc(NS(=O)(=O)c2ccc(N)cc2)nc(OC)n1
inactive: outcome [16] | outcome [1] | Potency [3] | Potency [17] | outcome [4] | Potency [5] | outcome [6] | outcome [7] | Potency [8] | Potency [9] | outcome [10] | max response [11] 5.69% | outcome [12] | outcome [13] | outcome [14] | Potency [15]

CCCCN
inactive: outcome [16] | outcome [2] | Potency [3] | Potency [17] | activity change, positive = activation [18] 3.11% [at 42.5 µM] | outcome [4] | Potency [5] | outcome [6] | outcome [7] | Potency [8] | Potency [9] | outcome [10] | max response [11] 9.77% | outcome [12] | outcome [13] | outcome [14] | outcome [19] | Potency [15]

CC(=O)c1ccc2c(c1)Cc1ccccc1-2
inactive: outcome [16] | outcome [1] | outcome [2] | outcome [4] | Potency [5] | outcome [6] | Potency [8] | Potency [9] | outcome [10] | max response [11] -0.213% | outcome [12] | outcome [13] | Potency [15]

Nc1ccc(S(=O)(=O)Nc2ccc(Cl)nn2)cc1
inactive: outcome [16] | outcome [1] | Potency [3] | Potency [17] | activity change, positive = activation [18] 4.62% [at 42.5 µM] | outcome [4] | Potency [5] | outcome [6] | outcome [7] | Potency [8] | Potency [9] | outcome [10] | max response [11] -0.389% | outcome [12] | outcome [13] | outcome [14] | outcome [19] | Potency [15]

CC(C)(C)NC(N)=O
inactive: outcome [16] | outcome [1] | outcome [2] | Potency [3] | Potency [17] | activity change, positive = activation [18] 2.65% | outcome [4] | Potency [5] | outcome [6] | outcome [7] | Potency [8] | Potency [9] | outcome [10] | max response [11] 1.11% | outcome [13] | outcome [14] | Potency [15]

C[C@@H]1O[C@@H](O[C@@H]2[C@@H](O)[C@H](OCCc3ccc(O)c(O)c3)O[C@H](CO[C@@H]3O[C@H](CO)[C@@H](O)[C@H](O)[C@H]3O)[C@H]2OC(=O)/C=C/c2ccc(O)c(O)c2)[C@H](O)[C@H](O)[C@H]1O
inactive: outcome [16] | outcome [2] | Potency [3] | outcome [4] | outcome [6] | outcome [7] | Potency [8] | Potency [9] | outcome [10] | max response [11] -18.6% | outcome [12] | outcome [13] | outcome [14] | outcome [19]

FC(F)(F)c1ccccc1-n1ccnc1
inactive: outcome [16] | outcome [1] | Potency [3] | outcome [4] | Potency [5] | outcome [6] | outcome [7] | Potency [8] | Potency [9] | outcome [10] | max response [11] -3.14% | outcome [12] | outcome [13] | outcome [14] | Potency [15]

N#Cc1ccc(C(=O)O)cc1
inactive: outcome [16] | outcome [1] | outcome [2] | Potency [17] | activity change, positive = activation [18] 1.83% | outcome [4] | Potency [5] | outcome [6] | outcome [7] | Potency [8] | Potency [9] | outcome [10] | max response [11] 3.59% | outcome [12] | outcome [13] | outcome [14] | outcome [19] | Potency [15]
